Assay results taken from the supplement of paper PMC11732987, “Enantioselective OTUD7B fragment discovery through chemoproteomics screening and high-throughput optimisation” (Communications Chemistry, 2025).

How the values were obtained:
Test in all cases: log2 ratio of Biotin-Ahx-Ub-VS probe labelling (fragment/DMSO); higher = less target engagement (more negative = stronger competition), active = hit call of the paper (q ≤ 0.05, log2 ratio ≤ -1)
Settings in all cases: compound concentration: 200 uM; treatment time: 3 h
USP34 = USP34 (UniProt Q70CQ2)
Procedure, shortened: (§1)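 Triplicate samples of HEK293T lysate, 495 µg each, received fragment at 200 µM or vehicle for 3 h, followed by Biotin-Ahx-Ub-VS (0.5 µM final) for 1 h. After NeutrAvidin enrichment of labelled DUBs and LysC/trypsin digestion, peptides were run by diaPASEF LC-MS/MS. The values are average log2 fragment/vehicle ratios from global-median-normalised Spectronaut label-free quantities, tested by unpaired t-test on proteins having ≥2 unique peptides.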

USP36 = molecular target: T1, USP36 (UniProt Q9P275)
T1 sequence (whole entry): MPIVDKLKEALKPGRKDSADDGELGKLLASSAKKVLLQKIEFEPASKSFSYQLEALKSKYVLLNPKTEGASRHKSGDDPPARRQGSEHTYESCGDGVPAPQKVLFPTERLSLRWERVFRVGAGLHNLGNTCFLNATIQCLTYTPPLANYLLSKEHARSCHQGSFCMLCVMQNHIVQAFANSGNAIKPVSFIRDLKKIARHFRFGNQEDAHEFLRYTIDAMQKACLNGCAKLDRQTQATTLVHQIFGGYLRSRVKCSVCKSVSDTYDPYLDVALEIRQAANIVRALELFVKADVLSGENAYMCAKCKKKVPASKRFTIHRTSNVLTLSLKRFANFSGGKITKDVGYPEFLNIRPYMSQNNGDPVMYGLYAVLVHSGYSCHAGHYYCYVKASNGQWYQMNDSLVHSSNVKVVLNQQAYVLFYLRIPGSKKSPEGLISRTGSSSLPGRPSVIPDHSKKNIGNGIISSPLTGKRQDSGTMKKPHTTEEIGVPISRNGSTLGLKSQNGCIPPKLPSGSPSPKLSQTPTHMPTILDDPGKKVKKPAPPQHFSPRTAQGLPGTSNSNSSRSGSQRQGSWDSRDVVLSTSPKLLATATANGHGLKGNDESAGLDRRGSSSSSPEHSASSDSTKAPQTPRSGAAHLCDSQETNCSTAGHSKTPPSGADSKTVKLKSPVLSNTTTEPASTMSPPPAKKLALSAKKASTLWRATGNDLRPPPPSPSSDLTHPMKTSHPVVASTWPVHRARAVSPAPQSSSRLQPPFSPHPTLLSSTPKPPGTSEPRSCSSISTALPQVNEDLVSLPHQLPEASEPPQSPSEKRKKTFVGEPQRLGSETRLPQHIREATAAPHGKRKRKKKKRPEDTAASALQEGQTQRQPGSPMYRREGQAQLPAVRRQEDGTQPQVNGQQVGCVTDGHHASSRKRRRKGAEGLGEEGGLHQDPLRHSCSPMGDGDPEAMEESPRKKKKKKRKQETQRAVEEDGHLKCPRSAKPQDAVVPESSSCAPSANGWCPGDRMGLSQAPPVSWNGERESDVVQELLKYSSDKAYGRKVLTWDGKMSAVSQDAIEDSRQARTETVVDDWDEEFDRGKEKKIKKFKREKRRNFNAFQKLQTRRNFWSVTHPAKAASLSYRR
Procedure, shortened: as §1

USP38 = molecular target: T2, USP38 (UniProt Q8NB14)
T2 sequence (whole entry): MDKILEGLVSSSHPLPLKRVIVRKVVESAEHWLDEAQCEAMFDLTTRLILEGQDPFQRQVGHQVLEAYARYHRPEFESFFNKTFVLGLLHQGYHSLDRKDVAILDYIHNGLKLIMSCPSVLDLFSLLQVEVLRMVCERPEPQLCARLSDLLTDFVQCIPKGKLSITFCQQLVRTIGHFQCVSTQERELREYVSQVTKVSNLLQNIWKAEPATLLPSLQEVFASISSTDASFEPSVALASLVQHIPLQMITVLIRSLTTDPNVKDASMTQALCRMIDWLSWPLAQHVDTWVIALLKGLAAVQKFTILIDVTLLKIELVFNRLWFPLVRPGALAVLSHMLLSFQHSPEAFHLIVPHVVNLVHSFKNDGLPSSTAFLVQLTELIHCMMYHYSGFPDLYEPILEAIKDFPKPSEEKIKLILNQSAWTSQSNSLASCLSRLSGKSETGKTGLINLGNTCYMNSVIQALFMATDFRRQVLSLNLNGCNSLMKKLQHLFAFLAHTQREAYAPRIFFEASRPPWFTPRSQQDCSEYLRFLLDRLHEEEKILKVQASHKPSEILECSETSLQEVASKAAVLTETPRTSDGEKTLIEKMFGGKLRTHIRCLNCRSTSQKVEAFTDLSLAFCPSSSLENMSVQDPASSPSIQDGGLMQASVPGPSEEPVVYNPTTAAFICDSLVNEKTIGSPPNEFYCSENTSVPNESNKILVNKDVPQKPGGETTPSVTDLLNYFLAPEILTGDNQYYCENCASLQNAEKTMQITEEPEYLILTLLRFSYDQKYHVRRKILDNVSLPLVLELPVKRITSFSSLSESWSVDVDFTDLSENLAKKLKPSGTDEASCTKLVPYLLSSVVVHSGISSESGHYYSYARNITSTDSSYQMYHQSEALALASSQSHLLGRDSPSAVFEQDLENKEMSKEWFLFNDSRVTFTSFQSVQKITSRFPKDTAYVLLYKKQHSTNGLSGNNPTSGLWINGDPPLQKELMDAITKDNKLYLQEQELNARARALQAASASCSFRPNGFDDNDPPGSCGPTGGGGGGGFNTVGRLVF
Procedure, shortened: as §1

USP39 = molecular target: T3, USP39 (UniProt Q53GS9)
T3 sequence (whole entry): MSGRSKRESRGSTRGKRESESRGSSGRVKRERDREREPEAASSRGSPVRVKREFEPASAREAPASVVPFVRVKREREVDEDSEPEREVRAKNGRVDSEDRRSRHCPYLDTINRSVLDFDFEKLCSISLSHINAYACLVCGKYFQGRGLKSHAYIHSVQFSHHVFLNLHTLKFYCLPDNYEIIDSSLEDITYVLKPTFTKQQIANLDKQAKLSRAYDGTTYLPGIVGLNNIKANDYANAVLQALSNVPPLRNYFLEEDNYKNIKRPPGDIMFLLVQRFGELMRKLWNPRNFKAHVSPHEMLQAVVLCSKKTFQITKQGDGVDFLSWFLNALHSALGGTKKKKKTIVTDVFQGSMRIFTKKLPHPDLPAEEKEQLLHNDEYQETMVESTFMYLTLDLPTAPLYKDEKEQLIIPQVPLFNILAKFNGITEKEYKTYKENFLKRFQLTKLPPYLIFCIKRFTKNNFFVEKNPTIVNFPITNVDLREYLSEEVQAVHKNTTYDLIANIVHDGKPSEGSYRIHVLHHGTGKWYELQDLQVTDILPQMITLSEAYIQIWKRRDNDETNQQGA
Procedure, shortened: as §1

USP4 = molecular target: T4, USP4 (UniProt Q13107)
T4 sequence (whole entry): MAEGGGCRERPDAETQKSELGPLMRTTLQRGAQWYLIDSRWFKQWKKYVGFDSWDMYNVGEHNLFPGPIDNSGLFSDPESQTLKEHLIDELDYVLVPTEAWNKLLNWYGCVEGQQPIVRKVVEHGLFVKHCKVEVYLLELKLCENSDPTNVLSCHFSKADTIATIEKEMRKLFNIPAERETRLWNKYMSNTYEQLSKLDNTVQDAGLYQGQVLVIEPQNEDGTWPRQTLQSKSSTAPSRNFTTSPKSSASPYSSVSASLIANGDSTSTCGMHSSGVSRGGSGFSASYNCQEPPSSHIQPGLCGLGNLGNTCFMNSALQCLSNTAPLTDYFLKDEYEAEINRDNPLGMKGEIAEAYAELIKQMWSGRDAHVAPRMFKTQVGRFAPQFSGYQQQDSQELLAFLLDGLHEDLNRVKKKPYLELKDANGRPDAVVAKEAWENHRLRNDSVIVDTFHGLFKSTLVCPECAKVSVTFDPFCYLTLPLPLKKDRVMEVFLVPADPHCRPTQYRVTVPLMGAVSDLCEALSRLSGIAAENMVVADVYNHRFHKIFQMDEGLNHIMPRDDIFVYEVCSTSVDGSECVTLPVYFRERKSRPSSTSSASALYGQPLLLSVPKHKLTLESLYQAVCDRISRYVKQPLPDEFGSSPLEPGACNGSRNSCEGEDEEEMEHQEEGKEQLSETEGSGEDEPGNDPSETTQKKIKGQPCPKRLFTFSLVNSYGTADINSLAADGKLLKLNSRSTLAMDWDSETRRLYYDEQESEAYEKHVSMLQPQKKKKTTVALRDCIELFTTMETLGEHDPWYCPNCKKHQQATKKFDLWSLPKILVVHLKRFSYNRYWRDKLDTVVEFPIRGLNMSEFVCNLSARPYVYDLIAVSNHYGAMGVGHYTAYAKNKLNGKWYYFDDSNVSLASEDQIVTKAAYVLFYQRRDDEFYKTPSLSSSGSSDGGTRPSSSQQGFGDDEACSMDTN
Procedure, shortened: as §1

Measured: log2 ratio of Biotin-Ahx-Ub-VS probe labelling

Sequence of USP34 (Q70CQ2 whole entry, the tested form may be a part): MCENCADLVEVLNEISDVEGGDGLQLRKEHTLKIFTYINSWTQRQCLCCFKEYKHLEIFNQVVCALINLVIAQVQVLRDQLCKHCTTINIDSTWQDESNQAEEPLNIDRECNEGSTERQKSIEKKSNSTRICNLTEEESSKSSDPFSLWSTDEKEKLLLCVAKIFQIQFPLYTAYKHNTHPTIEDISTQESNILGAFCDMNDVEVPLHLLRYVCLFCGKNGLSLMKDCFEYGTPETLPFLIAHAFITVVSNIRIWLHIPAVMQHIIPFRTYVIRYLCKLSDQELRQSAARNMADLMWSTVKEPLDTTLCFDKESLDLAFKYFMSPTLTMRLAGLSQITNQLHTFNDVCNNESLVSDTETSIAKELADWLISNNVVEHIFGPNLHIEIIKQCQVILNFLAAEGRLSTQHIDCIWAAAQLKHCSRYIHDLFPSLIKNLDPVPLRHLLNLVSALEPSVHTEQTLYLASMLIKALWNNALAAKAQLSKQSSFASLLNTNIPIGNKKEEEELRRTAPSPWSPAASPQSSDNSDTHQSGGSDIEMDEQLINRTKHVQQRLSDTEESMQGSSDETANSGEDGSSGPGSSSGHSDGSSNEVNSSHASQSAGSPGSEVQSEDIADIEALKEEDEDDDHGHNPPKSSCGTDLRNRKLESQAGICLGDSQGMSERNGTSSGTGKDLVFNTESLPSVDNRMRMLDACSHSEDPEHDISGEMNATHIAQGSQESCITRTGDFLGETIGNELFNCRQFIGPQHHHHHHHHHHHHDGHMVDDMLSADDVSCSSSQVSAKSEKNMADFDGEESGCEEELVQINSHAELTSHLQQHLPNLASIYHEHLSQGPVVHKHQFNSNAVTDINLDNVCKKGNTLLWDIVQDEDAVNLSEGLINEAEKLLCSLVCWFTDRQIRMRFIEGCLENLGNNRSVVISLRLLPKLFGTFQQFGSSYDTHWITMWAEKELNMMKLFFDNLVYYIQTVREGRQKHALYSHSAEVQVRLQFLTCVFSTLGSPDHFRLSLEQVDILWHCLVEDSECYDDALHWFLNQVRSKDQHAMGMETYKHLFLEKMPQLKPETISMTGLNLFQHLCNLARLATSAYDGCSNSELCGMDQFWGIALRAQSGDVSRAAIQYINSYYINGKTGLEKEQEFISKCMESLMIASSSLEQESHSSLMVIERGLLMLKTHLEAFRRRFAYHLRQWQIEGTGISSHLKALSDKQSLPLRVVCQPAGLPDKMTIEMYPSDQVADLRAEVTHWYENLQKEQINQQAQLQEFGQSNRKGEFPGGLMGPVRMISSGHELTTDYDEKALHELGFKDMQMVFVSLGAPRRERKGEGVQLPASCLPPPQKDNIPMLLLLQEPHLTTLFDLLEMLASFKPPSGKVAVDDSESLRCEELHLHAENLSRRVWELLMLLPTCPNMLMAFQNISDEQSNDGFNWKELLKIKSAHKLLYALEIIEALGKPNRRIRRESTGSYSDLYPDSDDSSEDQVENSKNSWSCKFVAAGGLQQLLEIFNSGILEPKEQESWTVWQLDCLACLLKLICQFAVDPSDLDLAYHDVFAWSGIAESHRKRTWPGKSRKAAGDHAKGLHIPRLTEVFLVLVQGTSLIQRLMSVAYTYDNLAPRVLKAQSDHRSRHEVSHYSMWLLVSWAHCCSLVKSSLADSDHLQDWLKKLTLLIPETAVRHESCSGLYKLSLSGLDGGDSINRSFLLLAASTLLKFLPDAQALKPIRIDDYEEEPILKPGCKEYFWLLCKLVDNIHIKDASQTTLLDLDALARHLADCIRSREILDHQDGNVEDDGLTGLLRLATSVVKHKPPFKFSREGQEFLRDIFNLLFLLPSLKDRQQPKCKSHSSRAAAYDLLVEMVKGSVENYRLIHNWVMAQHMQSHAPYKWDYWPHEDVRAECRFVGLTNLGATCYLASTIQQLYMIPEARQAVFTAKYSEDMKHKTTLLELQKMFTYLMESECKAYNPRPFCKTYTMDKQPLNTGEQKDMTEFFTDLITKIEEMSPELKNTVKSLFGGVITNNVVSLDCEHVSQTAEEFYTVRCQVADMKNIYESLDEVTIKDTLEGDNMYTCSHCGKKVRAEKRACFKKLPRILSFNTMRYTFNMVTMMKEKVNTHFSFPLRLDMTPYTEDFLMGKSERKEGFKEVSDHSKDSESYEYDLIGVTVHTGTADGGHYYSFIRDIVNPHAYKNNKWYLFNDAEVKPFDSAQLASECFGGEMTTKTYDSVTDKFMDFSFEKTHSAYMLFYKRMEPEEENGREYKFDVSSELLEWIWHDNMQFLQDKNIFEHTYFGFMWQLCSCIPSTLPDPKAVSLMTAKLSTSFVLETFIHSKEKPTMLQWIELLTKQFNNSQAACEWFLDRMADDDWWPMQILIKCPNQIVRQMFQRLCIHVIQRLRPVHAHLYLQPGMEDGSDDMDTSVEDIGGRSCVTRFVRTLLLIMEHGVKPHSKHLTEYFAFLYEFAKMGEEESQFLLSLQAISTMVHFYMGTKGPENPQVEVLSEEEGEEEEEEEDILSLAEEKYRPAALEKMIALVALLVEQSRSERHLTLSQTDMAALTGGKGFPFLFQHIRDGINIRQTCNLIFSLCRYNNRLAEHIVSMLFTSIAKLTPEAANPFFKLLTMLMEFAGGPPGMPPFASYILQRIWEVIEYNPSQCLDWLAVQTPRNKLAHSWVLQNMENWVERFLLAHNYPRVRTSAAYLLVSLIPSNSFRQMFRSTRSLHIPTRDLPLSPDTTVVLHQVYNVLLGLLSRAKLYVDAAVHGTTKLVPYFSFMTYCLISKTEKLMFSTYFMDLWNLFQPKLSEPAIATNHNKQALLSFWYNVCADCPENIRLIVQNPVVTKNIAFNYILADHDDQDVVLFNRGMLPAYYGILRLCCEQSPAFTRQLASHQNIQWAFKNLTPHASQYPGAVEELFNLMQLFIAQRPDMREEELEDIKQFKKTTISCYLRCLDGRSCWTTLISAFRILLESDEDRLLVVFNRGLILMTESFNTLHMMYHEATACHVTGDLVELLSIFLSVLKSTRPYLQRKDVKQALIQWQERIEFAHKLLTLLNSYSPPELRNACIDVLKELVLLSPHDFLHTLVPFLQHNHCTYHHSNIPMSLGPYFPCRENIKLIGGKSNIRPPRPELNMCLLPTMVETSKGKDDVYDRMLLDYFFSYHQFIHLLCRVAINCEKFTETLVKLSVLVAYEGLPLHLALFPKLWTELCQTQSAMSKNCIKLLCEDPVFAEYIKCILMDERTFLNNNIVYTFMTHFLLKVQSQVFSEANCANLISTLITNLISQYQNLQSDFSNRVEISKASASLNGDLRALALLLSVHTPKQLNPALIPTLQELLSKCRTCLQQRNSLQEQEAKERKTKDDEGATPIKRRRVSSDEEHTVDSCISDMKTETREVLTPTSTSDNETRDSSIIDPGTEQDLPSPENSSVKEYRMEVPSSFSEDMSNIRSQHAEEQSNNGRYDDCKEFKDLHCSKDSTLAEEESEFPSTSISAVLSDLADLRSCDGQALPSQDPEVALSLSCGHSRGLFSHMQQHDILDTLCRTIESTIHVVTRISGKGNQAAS

Cc1cc(C(=O)NC2CCN(C(=O)CCl)CC2)no1
inactive: USP34 -0.22 | USP36 -0.0502 | USP38 0.122 | USP39 0.0572 | USP4 -0.111
